Screening data from PubChem BioAssay.
HEK293 tox – kills HEK 293 cells; 94,000 compounds, 6.6% hits; HEK 293 viability, ATP luminescence (CellTiter-Glo), 48-72 h; AID 1345083; Potency, µM (doses to about 115 µM), hits mostly inhibitors; further: nearly all actives have a fitted effect of over 60% in size
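Pintool-delivered compounds were incubated with HEK 293 cells (250 cells/well) at 37 degree Celsius for 48 or 72 hr. ATP-dependent luminescence (CellTiter-Glo) then reported remaining viable cells.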
SNCA viab count – cell viability loss counter-screen | HEK-293-SNCA-luc viability, GF-AFC fluorescence, 24 h | Potency, µM (highest dose often 57.1 µM), usual class: cytotoxic | 150,000 compounds, 0.12% hits | AID 1671193; further: nearly all actives have a fitted effect of over 30% in size
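Cytotoxicity counterscreen: after 24 h compound treatment of genome-edited SNCA-luciferase HEK-293 cells, live-cell protease substrate GF-AFC read by fluorescence after 30 min; activity scaled between DMSO (0%) and medium-only (-100%), curves Hill-fitted.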
SNCA expr inhib – reduces expression of the alpha-synuclein gene; HEK-293 SNCA-luciferase knock-in, luminescence, 24 h; Potency, µM (doses to about 57.2 µM), actives largely listed as inhibitors; 140,000 compounds, 0.17% hits; further: nearly all actives have a fitted effect of over 45% in size
Luciferase inh – inhibitors of firefly (Photinus pyralis) luciferase; purified P. pyralis luciferase, luminescence, biochemical; Potency, µM (doses to about 115 µM), usual class: inhibitors; 76,000 compounds, 2.5% hits; AID 1347043; further: nearly all actives have a fitted effect of over 65% in size
Target sequence (P08659 whole entry, looked up): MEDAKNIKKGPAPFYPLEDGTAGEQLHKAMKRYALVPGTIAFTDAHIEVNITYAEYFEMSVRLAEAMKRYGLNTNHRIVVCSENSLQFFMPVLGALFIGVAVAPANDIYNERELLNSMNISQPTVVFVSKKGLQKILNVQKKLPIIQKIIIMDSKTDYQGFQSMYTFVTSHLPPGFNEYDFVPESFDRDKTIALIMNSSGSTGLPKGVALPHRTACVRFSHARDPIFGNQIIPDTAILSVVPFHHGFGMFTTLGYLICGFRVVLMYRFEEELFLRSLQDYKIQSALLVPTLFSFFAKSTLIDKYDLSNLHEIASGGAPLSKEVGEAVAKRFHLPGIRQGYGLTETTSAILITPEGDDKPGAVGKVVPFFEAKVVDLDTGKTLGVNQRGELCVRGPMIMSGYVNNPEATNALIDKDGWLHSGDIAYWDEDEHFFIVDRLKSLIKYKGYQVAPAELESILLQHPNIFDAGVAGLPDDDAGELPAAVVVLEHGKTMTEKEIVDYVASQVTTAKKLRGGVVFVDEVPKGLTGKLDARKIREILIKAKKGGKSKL
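Cell-free enzyme assay, 10nM P. pyralis luciferase, luciferin and ATP each at 10uM. Inhibition profiled over a 6-point titration, read as luminescence.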
IP6K1 inhibitor – inhibitors of human IP6K1; Q92551; activity change, % (series mostly up to about 58 µM); IP6K1 kinase, ADP-Glo luminescence, 2 h; stronger effect = lower value; AID 1645851; 140,000 compounds, 0.81% hits; in the data active means activity change below about -25%
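ADP-Glo luminescence measures ADP made by human IP6K1 during a 2 h RT reaction with ATP/IP6 (mix at 1.3 mM/130 uM); top library doses 57.5 and 19.1 uM final.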
3T3 cytotox – kills NIH 3T3 cells | NIH 3T3 viability, CellTiter-Glo ATP luminescence, 48-72 h | Potency, µM (titrated, usually from 96.7 µM), hits mostly inhibitors | 94,000 compounds, 4.3% hits | AID 1345082; further: nearly all actives have a fitted effect of over 55% in size
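Cells were seeded at 400 per well, treated with pin-transferred compound, and kept 48 or 72 hr at 37 °C before CellTiter-Glo addition and luminescence imaging of cellular ATP.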
Numbers stand for hits; – = inactive; ? = inconclusive; · = not tested or not shown; ! = repeats disagree; [ ] = dose if it differs, or a comment. Most compounds without a hit are left out; they make up all but 7.3% or so of the library. Unless noted, the call rests on the fitted dose curve; in most records, active means well fitted curve in the direction sought with a large enough effect; inconclusive means small, poorly fitted or top-dose-only effect, or another doubt; inactive means no such curve, though single readings can be large; an effect the other way counts as inactive or inconclusive.

SMILES	HEK293 tox	SNCA viab count	SNCA expr inhib	Luciferase inh	IP6K1 inhibitor	3T3 cytotox
CS(=O)(=O)c1ccc(CN2CCOC[C@H]2c2ncc(-c3ccc(Cl)s3)[nH]2)cc1	?	–	–	–	–	–
O=C(c1ccccc1Cl)N1CCCC(c2nn(-c3cccc(Cl)c3)c(=O)[nH]2)C1 (centres undefined)	35.5µM	–	–	–	–	35.5µM
Cc1nn(-c2ccccc2)c2c1C(C(C)C)N(C1CCN(C(=O)c3ccccc3F)CC1)C2=O (centres undefined)	45µM	·	·	·	–	?
COc1cccc(-c2cc(C(=O)NCC34CCC=C3N(C)C(=O)CC4)[nH]n2)c1 (centres undefined)	?	–	–	–	–	?
COCC1CN(Cc2ccc(C(C)C)cc2)CC12CCNCC2 (centres undefined)	45µM	–	–	–	–	?
O=C(c1csc(Cc2ccccc2)n1)N1Cc2ccccc2C(O)C1 (centres undefined)	?	–	–	39.8µM	–	?
CN1CCC2(C1)CN(Cc1ccccc1)c1ccc(C(=O)Nc3ccn(C)n3)cc12 (centres undefined)	?	–	–	–	–	?
CC1(CNc2ccccc2)COc2ccc(C(=O)NCc3cccs3)cc2N1 (centres undefined)	100µM	–	?	–	–	?
Cc1nn(-c2ccccc2)c2c1C(C1CC1)N(C1CCN(C(=O)Nc3ccc(Cl)cc3)C1)C2=O (centres undefined)	?	·	·	·	–	?
c1ccc(-c2nc(NCc3cc4n(n3)CCCNC4)c3ccccc3n2)cc1	?	–	–	–	–	?
CN1CCN(c2cc(=O)c3ccnc(-c4ccccc4O)c3o2)CC1	–	–	–	–	–	22.4µM
COc1ccccc1Nc1ccnc(N2CCC(NC(=O)Cc3ccc(F)cc3)CC2)n1	44.7µM	–	–	·	–	?
COc1cc(F)ccc1-c1cc(C(=O)NCc2c(C)cc(C)[nH]c2=O)c2c(c1)ncn2C	?	–	?	?	–	25.1µM
O=C(NCCc1ccc(Cl)cc1)c1ccc2nnc(-c3cc(C(F)(F)F)cc(C(F)(F)F)c3)n2c1	20µM	–	?	·	–	25µM
CN(Cc1ccccc1)Cc1cc(C[C@H]2CNCC[C@H]2CC(=O)NC2CCCCC2)no1	?	–	–	–	–	79.4µM
COc1ccc(-c2ccc(C(=O)N3CCC(NC(=O)N4CCOCC4)CC3)cc2)nn1	–	·	·	·	–	–
COc1ccc(F)cc1-c1cccc(C(=O)NCCNC(=O)c2cccc(Cl)c2)c1	20µM	–[12.5 µM]	?	·	–	?
Cn1c(CNC(=O)C2Cn3cccc3C(=O)N2Cc2ccccc2)nc2ccccc21 (centres undefined)	?	–	–	–	–	32µM
O=C1Nc2ccccc2CNC12CCN(Cc1ccc(Cl)cc1)CC2	?	–	–	·	–	–
COC(=O)CN1C(=O)[C@@H]2C[C@@H](O)CN2C2(CN(C3CCN(C(C)=O)CC3)C2)C1=O	–	–	–	–	–	–
O=C(Nc1cc(F)cc(F)c1)C1CCN(C(=O)c2ncn3c2COC(c2ccc(F)cc2)C3)CC1 (centres undefined)	?	–	–	35µM	–	?
O=C(c1ccccc1F)N1CCC2(CC1)CN(Cc1ccccc1)CC2CO (centres undefined)	79µM	–	–	–	–	?
CCN(Cc1cccnc1)C(=O)c1cc(-c2cnn(CC)c2)nc2cc(C)ccc12	–	–	–	?	–	6.31µM
CC1=C(C(=O)Nc2ccccc2)C(c2cccc(C)c2)N2C(CC(=O)NC3CC3)=CSC2=N1 (centres undefined)	?	–	–	–	–	?
Cc1c(-c2ccccc2F)[nH]c2ccc(CNC(=O)CCN3CCCC3=O)cc12	?	–	–	28µM	–	–
SMILES	HEK293 tox	SNCA viab count	SNCA expr inhib	Luciferase inh	IP6K1 inhibitor	3T3 cytotox
CN(CC(=O)N1CCC(CCOc2ccccc2F)C1)S(=O)(=O)c1cccs1 (centres undefined)	50µM	–	–	–	–	?
O=C1c2c(nc(COc3ccc(F)cc3F)n2Cc2ccccc2)NCCN1CCOc1ccccc1	45µM	–	?	–	–	?
COc1cccc(-c2ccc(CN3CCCC(NC(=O)c4ccc(F)cc4)C3)cc2)c1 (centres undefined)	11µM	?	–	·	–	32µM
Cc1ccc(-c2c(C(=O)NCCCc3ccccc3)nc3sccn23)cc1	17.8µM	–	?	·	–	28.2µM
CC1Oc2ccc(NC(=O)Cc3ccccc3)cc2CN(Cc2ccc(Cl)cc2)C1=O (centres undefined)	?	–	–	–	–	?
Cc1noc2c(-c3ccnn3C)cc(-c3ccc(F)cc3)nc12	–	–	–	–	–	?
COc1ccccc1-c1cnc2n[nH]c(-c3ccc4c(c3)OCO4)c2n1	35.5µM	–	–	–	–	35.5µM
CO[C@@H]1C[C@@H]2CC(C)(C)OC[C@@]2(O)[C@H]1N1CCN(c2ccc([N+](=O)[O-])cc2)CC1	?	–	–	·	–	–
CCCNC(=O)N1CCC(Cc2noc(C3CCOCC3)n2)C1 (centres undefined)	–	–	–	·	–	–
CCOc1ccc(CC(=O)NC2CCN(c3cc(-c4cccs4)[nH]n3)C2)cc1 (centres undefined)	44.7µM	–	?	–	–	15.8µM
COC(=O)C1=C(C)N=C2SC=C(CC(=O)NCc3ccccc3)N2C1c1ccccc1C (centres undefined)	45µM	–	–	–	–	?
COc1cccc(NC(=O)c2ccc(CN3C(=O)NC4(CCOCC4)C3=O)cc2)c1	?	–	–	?	–	–
O=C(c1ccc(OC2CCN(C(=O)c3ccsc3)CC2)nc1)N1CCOCC1	?	–	?	–	–	–
COc1ccc(CCNC(=O)c2ccc(Cn3ccn4nc5c(c4c3=O)CCCC5)cc2)cc1OC	39.8µM	–	–	–	–	?
O=C(COc1ccccc1)N1CCC2(CC1)CN(Cc1ccccc1)CC2CO (centres undefined)	?	–	–	–	–	?
COCCOc1nc(-c2ccc(Cl)c(Cl)c2)n(-c2ccc(NC(=O)CCl)cc2)n1	·	29.9µM!	–	·	–	·
O=C1[C@@H]2C[C@@H](CN2Cc2ccc(C(F)(F)F)cc2)Oc2ccccc2N1Cc1cccnc1	35µM	–	?	–	–	?
O=C(CCc1ccccc1)N1CCC(Cc2nc(-c3ccc(F)cc3)no2)CC1	45µM	–	–	–	–	?
COC1CCCN(c2cc(-c3cccnc3)nc3c(C)noc23)C1 (centres undefined)	?	–	–	–	–	35.5µM
COc1cccc(Nc2ncc3c(n2)C(C)(C(=O)N2CC[S+](=O)([O-])CC2)CC3)c1 (centres undefined)	–	–	–	–	–	100µM
O=C(c1ccc2nc(-c3ccccc3)cn2c1)N1C[C@@H]2CCC[C@H]1C2	–	–	–	–	–	–
Cc1ccc(CC(=O)N2CC(c3nnc(-c4ccc(C)cc4)o3)C3(CCOCC3)C2)cc1 (centres undefined)	?	–	–	–	–	–
